# Source: PubChem BioAssay (National Center for Advancing Translational Sciences (NCATS))
# Shown are actives, neighbours in structure and some others; about 1.1% of the full set was active somewhere.
# CXXC DNA block = inhibitors of human MLL CXXC domain-DNA interaction; Q03164; MLL-CXXC / FITC-HOXA9 DNA fluorescence polarization; Potency, µM (top dose mostly 115 µM), usual class: inhibitors; 290,000 tested, 0.037% active; AID 2662; active = well fitted inhibition curve with a large enough effect in the polarisation, with a control signal flat, not every such curve was filed as active; inconclusive = small, poorly fitted or top-dose-only effect, or effect the other way, or a change in a side signal; inactive = no such curve, though single readings can be large or run the other way; the % refers to the polarisation
#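 Steps: dispense CXXC domain solution (7 uM) → pin compounds or unlabeled HOX-A9 DNA control → 5 min ambient → add FLSN-HOX-A9 solution (50 nM) → spin → 30 min ambient → fluorescence polarization. Tris pH 7.5/NaCl/DTT/BSA buffer.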
# Menin-MLL FL inh = menin-MLL binding inhibition, fluorescein peptide. 290,000 tested, under 10 active. AID 1766. FP activity change, % at 61.4 µM. Fluorescence polarization, fluorescein-MLL peptide displacement from menin; active = well fitted curve in the direction sought with a large enough effect in the polarisation, not every such curve was filed as active; inconclusive = small, poorly fitted or top-dose-only effect, or effect the other way, or a change in a side signal; inactive = no such curve, though single readings can be large or run the other way; the % refers to the polarisation
# KCNH2 WT inh = inhibitors of human wildtype KCNH2 potassium channel | 340,000 tested, 0.37% active | activity change, % at 1.84 µM | U2OS, BacMam KCNH2, thallium flux FluxOr; stronger effect = lower value | Q12809;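 active = maximum activity change below -70%; inconclusive = maximum activity change between -70% and -50%; inactive = maximum activity change above -50%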
#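 U2OS cells transduced with wild-type KCNH2 virus are loaded with FluxOr dye for 45 min, and thallium flux is measured in kinetic reads before and after stimulation buffer. Rate constants are normalized to DMSO controls.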
# Menin-MLL TR inh = displaces Texas Red mutant MLL peptide from human menin. O00255. Menin + Texas Red MLL mutant peptide, fluorescence polarization. Potency, µM (highest dose often 61.6 µM), usual class: inhibitors. 270,000 tested, 0.23% active. AID 1768; active = well fitted inhibition curve with a large enough effect in the polarisation, with a control signal flat, not every such curve was filed as active; inconclusive = small, poorly fitted or top-dose-only effect, or effect the other way, or a change in a side signal; inactive = no such curve, though single readings can be large or run the other way; the % refers to the polarisation
# Target sequence (O00255 whole entry, looked up): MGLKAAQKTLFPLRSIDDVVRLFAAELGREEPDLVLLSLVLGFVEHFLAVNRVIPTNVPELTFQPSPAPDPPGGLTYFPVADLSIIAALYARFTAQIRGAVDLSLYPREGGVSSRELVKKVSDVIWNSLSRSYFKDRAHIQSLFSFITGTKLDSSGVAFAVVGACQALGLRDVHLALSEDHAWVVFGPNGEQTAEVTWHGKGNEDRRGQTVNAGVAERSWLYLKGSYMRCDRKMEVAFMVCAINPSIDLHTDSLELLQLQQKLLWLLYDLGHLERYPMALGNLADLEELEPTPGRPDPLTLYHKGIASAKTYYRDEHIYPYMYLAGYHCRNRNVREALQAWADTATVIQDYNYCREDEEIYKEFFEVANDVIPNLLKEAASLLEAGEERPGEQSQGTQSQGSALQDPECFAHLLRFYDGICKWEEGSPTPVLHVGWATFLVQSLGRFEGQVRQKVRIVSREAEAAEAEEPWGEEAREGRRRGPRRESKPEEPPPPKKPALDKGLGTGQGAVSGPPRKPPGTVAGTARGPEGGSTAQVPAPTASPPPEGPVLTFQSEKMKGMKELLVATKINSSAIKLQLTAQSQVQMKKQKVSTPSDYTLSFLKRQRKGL
# KCNH2 3.1 inh = inhibitors of human KCNH2 3.1 potassium channel isoform | activity change, % (tested at about 1.8 µM) | 340,000 tested, 0.95% active | U2OS KCNH2 3.1, thallium flux FluxOr; stronger effect = lower value;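 active = maximum activity change below -70%; inconclusive = maximum activity change from -70% to -50%; inactive = maximum activity change above -50%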;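 note: thallium influx rate constant from kinetic fluorescence after stimulation buffer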
#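 Thallium flux via FluxOr fluorescence (Red40 quencher, 45 min loading) in U2OS cells virally expressing the KCNH2 3.1 isoform (1.77 x 10^8 /mL virus, overnight at 37 C). Rate constants from 2-min kinetic reads post-stimulation, normalised to positive and negative controls.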
# Hits are given with their value; - = inactive; ? = inconclusive; . = not tested or not shown.
SMILES,CXXC DNA block,Menin-MLL FL inh,KCNH2 WT inh,Menin-MLL TR inh,KCNH2 3.1 inh
CC1=C2C(=CO[C@H](C)[C@H]2C)C(=O)C(C(=O)O)=C1O,.,-,.,-,.
C=CCCC1(CC)C(=O)NC(=S)NC1=O,.,.,-,.,-
COc1cccc([C@@]2(O)CCCCC2CN(C)C)c1 (some centres not stated),.,?,.,-,.
O=C(COc1ccc(Br)cc1)N1CCN(Cc2c[nH]c3ccccc23)CC1,-,-,-80,-,-72
CN1/C(=C\C=C2C(=O)NC(=O)NC2=O)C(C)(C)c2ccccc21,?,?,-,-,-
CCOc1cc2c(cc1OCC)-n1cccc1C(c1ccc(OC)cc1)NC2 (configuration not stated),-,-,-,?,-
O=[N+]([O-])c1ccc(Cl)c([N+](=O)[O-])c1,.,.,-,.,-
CCOc1cc2c(cc1OCC)-n1cccc1C(c1ccc(OC(F)F)cc1)NC2 (configuration not stated),-,-,-,-,-82
O=C1C=CC(=O)C(Cl)=C1,.,-,.,?,.
CN1CCN(Cc2cc(=O)n3ccsc3n2)CC1,-,.,-,.,-81
CC(Cc1ccccc1)NCC(=O)Nc1cc(N(C)C)nc2ccccc12 (configuration not stated),-,-,-,?,-100
CN(C)CCSCc1nnc2n1-c1ccc(Cl)cc1C(c1ccccc1Cl)=NC2,.,.,-,.,-76
Cc1ccc(S(=O)(=O)c2nc(-c3ccccc3Cl)oc2N(C)C2CCN(C)CC2)cc1,.,.,?,.,-80
CCCC(C)C(=O)NC1CCSC1=O (configuration not stated),-,-,-,-,-83
CCN1/C(=C/C=C/C2=[N+](CC)c3ccccc3C2(C)C)C(C)(C)c2ccccc21,.,.,-131,.,-77
CCCCCSc1cc(OC)c(CCN)cc1OC,-,-,-,-,-
Cc1ccc(C(=O)N[C@@H](C)CN2C3=NC[C@H](Cc4ccccc4)N3C[C@H]2Cc2ccc(O)cc2)cc1Br,?,-,-85,.,-
Cc1cccc(NP(=O)(Oc2ccccc2)Oc2ccccc2)c1C,-,-,-242,-,-
CCOc1ccc(CN2CCCC(C(=O)c3ccccc3OC)C2)cc1 (configuration not stated),-,-,-,-,-84
C=CCC1(CCCCC)C(=O)NC(=S)NC1=O,.,.,-82,.,-
Cn1c(O)c(C=Nc2ccccc2)c(=O)n(C)c1=O,-,-,-,-,-
CC(=O)N[C@@H]1CCSC1=O,.,-,.,-,.
COc1ccc(CN2CCN(C(=O)COc3ccc4ccccc4c3)CC2)c(OC)c1,-,-,-,-,-93
COC(=O)c1ccccc1OC(=O)c1ccc(Br)o1,-,-,-,-,-
[Hg+][c]1ccccc1,-,-,.,-,.
SMILES,CXXC DNA block,Menin-MLL FL inh,KCNH2 WT inh,Menin-MLL TR inh,KCNH2 3.1 inh
c1ccc2c(c1)CN1CCCC1=N2,-,-,-,?,-
Clc1ccc(C(OCCN2CCCCC2)c2ccccc2)cc1 (configuration not stated),.,-,-,-,-102
C[C@@H]1C(=O)OC2C[C@@]34[C@H]5C[C@@H](C(C)(C)C)[C@@]36C(O)C(=O)O[C@H]6O[C@@]4(C(=O)O5)[C@]21O (some centres not stated),.,-,.,-,.
CCCCCCCSc1cc(OC)c(CCN(C)C)cc1OC,?,-,-,7.1µM,.
O=P(NC(c1ccccc1)c1ccccc1)(Oc1ccccc1)Oc1ccccc1,-,-,-,-,-88
CC(=O)O[C@H]1C[C@@H]2CCC3C(CC[C@@]4(C)[C@H]3C[C@H]([N+]3(C)CCCCC3)[C@@H]4OC(C)=O)[C@@]2(C)C[C@@H]1[N+]1(C)CCCCC1 (some centres not stated),-,-,.,-,.
COC(=O)C1=C(c2cccc(OC)c2OC)C[C@@H]2CC[C@H]1N2C(=O)NCc1ccc(F)cc1,.,.,-,.,-126
COc1cc(CC(=O)N2C[C@H]3C[C@@H](C2)c2cccc(=O)n2C3)cc(OC)c1OC,.,.,-199,.,-
CCOC(=O)C1(CCOc2ccccc2)CCN(C2Cc3ccccc3C2)CC1,-,-,-,-,-121
